# From PubChem BioAssay (Tox21)
# Values joined by “and” are separate entries in the source; they are usually repeats but may differ in a detail not shown here. Identical values can stand only once. Records with an inconclusive call do not appear. Entries that show only a call come without a potency. Active and inactive are the calls of the source. Calls follow the shape of the dose curve; as a rule, active = well fitted curve in the direction sought with a large enough effect in the repeat runs; inconclusive = weak or mixed curves; inactive = no such curve, though single readings can be large; an effect the other way counts as inactive or inconclusive.
# Columns and labels:
# [1] = molecular target: Cytochrome P450 2C19 (Homo sapiens) (UniProt P33261); assay: Cytochrome P450 Family 2 Subfamily C Member 19 (CYP2C19) small molecule antagonists: luciferase reporter qHTS assay (AID 1671197); conditions: P450-Glo CYP2C19 enzyme, luciferin luminescence, 1 h; series mostly up to 115 µM; also: nearly all actives have a fitted effect of over 65% in size; also: potency is read from the fitted curve at half-maximal effect
# Procedure, shortened: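 Compounds were tested on CYP2C19 activity via proluciferin conversion to luciferin. The 37C, 1 h reaction followed NADPH addition; detection reagent stopped it.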
# [2] = molecular target: Cytochrome P450 2C9 (Homo sapiens) (UniProt P11712); assay: Cytochrome P450 Family 2 Subfamily C Member 9 (CYP2C9) small molecule antagonists: luciferase reporter qHTS assay (AID 1671198); conditions: P450-Glo CYP2C9 enzyme assay, luciferin luminescence; series mostly up to 115 µM; also: nearly all actives have a fitted effect of over 50% in size
# Procedure, shortened: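 CYP2C9 activity was measured with a P450-Glo proluciferin substrate. Enzyme–substrate mix was held with compound for 10 min at room temperature, then NADPH regeneration solution was added for 1 h at 37C. Luciferin product was read as luminescence.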
# [3] = molecular target: Cytochrome P450 1A2 (Homo sapiens) (UniProt P05177); assay: Cytochrome P450 Family 1 Subfamily A Member 2 (CYP1A2) small molecule antagonists: luciferase reporter qHTS assay (AID 1671199); conditions: P450-Glo CYP1A2 enzyme, luciferin luminescence, 1 h; series mostly up to 115 µM; also: nearly all actives have a fitted effect of over 50% in size; also: potency is read from the fitted curve at half-maximal effect
# Procedure, shortened: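 Luminescence from luciferin formed by CYP1A2 from a proluciferin substrate, read 20 min after detection reagent. Compound was pre-incubated 10 min with enzyme-substrate, and reaction started with NADPH regeneration solution for 1 h at room temperature; furafylline control.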
# [4] = molecular target: Voltage-gated inwardly rectifying potassium channel KCNH2 (Homo sapiens) (UniProt Q12809); assay: Human Ether-a-go-go-Related Gene (hERG) channel small molecule antagonists: fluorescence cell-based qHTS assay (AID 1671200); conditions: hERG-U2OS cells, FluxOR thallium flux fluorescence; series mostly up to 76.8 µM;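 also: hERG-expressing U2OS cells given a thallium stimulus after FluxOR II dye loading; nearly all actives have a fitted effect of over 50% in size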
# Procedure, shortened: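 First, 1000 cells per well are seeded and cultured overnight at 37 C. Next, FluxOR II dye is loaded for 1 h at room temperature, protected from light. After 10 more minutes, stimulus is added and fluorescence is read.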
# [5] = molecular target: Cytochrome P450 3A4 (Homo sapiens) (UniProt P08684); assay: Cytochrome P450 Family 3 Subfamily A Member 4 (CYP3A4) small molecule antagonists: luciferase reporter qHTS assay (AID 1671201); conditions: P450-Glo CYP3A4 enzyme, luciferin luminescence, 1 h; series mostly up to 115 µM; also: nearly all actives have a fitted effect of over 50% in size; also: potency is read from the fitted curve at half-maximal effect
# Procedure, shortened: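 Enzyme and proluciferin substrate are mixed with test chemicals for 10 min, then NADPH regeneration system drives turnover for 1 h at room temperature. A detection reagent halts the reaction; luminescence after 20 min gives relative activity.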
# Cytochrome P450 1A2 (Homo sapiens), sequence (P05177 whole entry, looked up): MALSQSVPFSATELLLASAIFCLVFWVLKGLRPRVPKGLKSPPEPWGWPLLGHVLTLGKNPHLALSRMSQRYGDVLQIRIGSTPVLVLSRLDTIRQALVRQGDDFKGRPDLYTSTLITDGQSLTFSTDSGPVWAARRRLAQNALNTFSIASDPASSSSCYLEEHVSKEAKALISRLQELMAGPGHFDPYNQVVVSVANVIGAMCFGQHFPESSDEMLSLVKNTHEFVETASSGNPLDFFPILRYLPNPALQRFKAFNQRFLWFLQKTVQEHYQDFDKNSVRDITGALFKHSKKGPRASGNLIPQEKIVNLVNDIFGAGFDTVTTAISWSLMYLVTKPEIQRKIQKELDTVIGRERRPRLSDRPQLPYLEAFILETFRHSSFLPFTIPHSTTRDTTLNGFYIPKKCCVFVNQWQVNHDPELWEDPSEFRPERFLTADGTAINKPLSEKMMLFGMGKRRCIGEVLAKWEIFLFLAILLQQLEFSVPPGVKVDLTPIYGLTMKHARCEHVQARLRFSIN
# Voltage-gated inwardly rectifying potassium channel KCNH2 (Homo sapiens), sequence (Q12809 whole entry, looked up): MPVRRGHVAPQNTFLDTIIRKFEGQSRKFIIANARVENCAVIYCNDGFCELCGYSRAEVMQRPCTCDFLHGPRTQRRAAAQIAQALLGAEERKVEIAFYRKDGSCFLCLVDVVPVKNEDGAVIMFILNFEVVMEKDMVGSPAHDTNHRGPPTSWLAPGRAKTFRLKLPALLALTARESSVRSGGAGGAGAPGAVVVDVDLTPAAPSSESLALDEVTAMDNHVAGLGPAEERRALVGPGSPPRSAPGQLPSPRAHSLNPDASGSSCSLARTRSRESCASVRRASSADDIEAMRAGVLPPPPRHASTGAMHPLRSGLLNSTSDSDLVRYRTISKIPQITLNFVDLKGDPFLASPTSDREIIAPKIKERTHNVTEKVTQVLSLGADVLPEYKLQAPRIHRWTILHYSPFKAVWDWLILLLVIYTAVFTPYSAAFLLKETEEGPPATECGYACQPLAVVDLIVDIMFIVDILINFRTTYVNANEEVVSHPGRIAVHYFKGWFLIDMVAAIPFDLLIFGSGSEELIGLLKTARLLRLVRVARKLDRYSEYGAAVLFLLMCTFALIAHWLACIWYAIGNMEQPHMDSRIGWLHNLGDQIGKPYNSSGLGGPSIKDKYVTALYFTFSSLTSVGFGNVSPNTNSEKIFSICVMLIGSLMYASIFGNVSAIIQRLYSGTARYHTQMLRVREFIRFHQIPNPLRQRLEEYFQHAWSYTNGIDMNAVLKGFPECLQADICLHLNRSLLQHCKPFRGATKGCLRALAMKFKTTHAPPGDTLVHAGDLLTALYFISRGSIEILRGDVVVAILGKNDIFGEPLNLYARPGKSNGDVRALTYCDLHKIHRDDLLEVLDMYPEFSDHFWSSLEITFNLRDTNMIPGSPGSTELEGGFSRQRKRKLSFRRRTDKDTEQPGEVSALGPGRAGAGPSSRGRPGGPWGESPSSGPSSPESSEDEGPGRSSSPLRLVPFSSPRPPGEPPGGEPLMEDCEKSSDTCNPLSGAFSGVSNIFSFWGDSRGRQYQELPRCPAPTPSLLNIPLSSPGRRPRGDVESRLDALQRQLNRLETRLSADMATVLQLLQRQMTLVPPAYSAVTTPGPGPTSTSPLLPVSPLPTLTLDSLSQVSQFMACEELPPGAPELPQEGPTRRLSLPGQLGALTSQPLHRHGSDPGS
# Cytochrome P450 2C9 (Homo sapiens), sequence (P11712 whole entry, looked up): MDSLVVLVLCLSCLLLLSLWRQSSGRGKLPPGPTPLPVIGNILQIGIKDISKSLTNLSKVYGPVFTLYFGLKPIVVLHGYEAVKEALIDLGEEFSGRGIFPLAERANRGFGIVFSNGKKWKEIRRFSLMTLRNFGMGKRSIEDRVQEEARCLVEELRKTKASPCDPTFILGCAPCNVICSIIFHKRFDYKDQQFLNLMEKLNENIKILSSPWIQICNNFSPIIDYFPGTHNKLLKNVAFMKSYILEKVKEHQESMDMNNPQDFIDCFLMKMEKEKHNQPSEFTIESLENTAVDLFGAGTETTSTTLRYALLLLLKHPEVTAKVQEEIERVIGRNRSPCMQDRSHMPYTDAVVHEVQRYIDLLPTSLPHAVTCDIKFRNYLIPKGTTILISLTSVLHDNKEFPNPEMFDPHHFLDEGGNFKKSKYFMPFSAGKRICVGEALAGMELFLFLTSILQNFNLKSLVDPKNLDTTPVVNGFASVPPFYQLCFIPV
# Cytochrome P450 3A4 (Homo sapiens), sequence (P08684 whole entry, looked up): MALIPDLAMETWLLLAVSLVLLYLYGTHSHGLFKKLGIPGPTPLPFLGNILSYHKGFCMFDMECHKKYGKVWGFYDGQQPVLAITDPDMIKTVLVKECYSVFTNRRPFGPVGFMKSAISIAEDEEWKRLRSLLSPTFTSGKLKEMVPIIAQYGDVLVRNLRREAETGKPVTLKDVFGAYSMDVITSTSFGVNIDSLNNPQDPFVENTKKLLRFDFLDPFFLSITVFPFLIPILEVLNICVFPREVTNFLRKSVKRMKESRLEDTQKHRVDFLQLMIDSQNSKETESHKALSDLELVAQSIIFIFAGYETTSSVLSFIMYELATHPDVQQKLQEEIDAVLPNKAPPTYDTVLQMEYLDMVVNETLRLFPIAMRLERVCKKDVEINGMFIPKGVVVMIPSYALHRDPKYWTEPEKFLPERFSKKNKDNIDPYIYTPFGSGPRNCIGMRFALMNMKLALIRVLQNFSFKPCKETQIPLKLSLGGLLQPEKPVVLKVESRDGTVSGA
# Cytochrome P450 2C19 (Homo sapiens), sequence (P33261 whole entry, looked up): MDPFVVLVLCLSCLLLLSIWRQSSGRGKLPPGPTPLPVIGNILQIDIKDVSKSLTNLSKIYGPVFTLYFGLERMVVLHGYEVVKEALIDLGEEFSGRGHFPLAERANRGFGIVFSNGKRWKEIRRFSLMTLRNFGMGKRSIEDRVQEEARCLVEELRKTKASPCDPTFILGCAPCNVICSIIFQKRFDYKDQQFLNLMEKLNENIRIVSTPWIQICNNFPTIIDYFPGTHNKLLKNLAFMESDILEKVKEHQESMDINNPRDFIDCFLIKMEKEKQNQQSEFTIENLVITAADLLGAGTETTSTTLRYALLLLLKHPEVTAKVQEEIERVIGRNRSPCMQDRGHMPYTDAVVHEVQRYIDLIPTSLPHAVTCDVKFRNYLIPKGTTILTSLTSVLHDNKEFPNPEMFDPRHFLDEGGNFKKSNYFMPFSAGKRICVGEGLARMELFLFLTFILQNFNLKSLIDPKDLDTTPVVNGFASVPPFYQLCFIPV
SMILES,Potency [1],Potency [2],Potency [3],Potency [4],Potency [5]
C=C(C)CNCC,inactive,inactive,inactive,inactive,inactive
CC(=O)OCCOC(C)=O,inactive,inactive,–,inactive,inactive
CC1(C)CC(N)CC(C)(CN)C1 (stereo not given),inactive,inactive,inactive,inactive,5.73 µM (active) and 4.48 µM (active)
CCCCCCO,–,inactive,inactive,inactive,inactive
CC1(C)S[C@@H]2[C@H](NC(=O)COc3ccccc3)C(=O)N2[C@H]1C(=O)O,inactive,–,inactive,inactive,–
COCCOC(=O)c1ccccc1C(=O)OCCOC,22.6 µM (active) and 25.2 µM (active),–,22.6 µM (active) and 35.6 µM (active),inactive,inactive
